Results published in PubChem BioAssay (NCATS).
The source made the active and inactive calls. Calls come from the whole dose curve; as a rule, active = well fitted curve in the direction sought with a large enough effect; inconclusive = small, poorly fitted or top-dose-only effect, or another doubt; inactive = no such curve, though single readings can be large or run the other way.

Assay: HepG2 viability counterscreen (readout 2: ATP content) against the NCATS DSHEA and TCM libraries (AID 1794840);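 note: HepG2 cells exposed to substances for about 24 h; 0% is about no effect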
Settings: ATP content luminescence; series mostly up to 27.3 µM
Method in brief: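 1,000 HepG2 cells/well, 4 h attach; compounds ~24 h, 37C/5% CO2. Readout 1: GF-AFC 25 uM final, 30 min, fluorescence 380/510 nm. Readout 2: CellTiter-Glo, 30 min RT, luminescence.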

SMILES	outcome	activity change, negative = cytotoxic
CC(C)=CCCC(C)=CCCC(C)=CCCC=C(C)CCC=C(C)CCC=C(C)C	inactive	–
CCCCCCCCCCCCCCCCCCCCCCCCCCCCCCO	–	-1.11% [at 3.42 µM] (inactive)
CC(C)c1ccc(C=O)cc1	inactive	–
O=Cc1ccccc1O	inactive	–
CC/C=C\C/C=C\C/C=C\C/C=C\CCCCC(=O)O	–	-8.49% [at 3.42 µM] (inactive)
C=C1C[C@@]23CC[C@H]4[C@@](C)(CCC[C@@]4(C)C(=O)O[C@@H]4O[C@H](CO)[C@@H](O)[C@H](O)[C@H]4O)[C@@H]2CC[C@]1(O[C@@H]1O[C@H](CO)[C@@H](O)[C@H](O[C@@H]2O[C@H](CO)[C@@H](O)[C@H](O)[C@H]2O)[C@H]1O[C@@H]1O[C@@H](C)[C@H](O)[C@@H](O)[C@H]1O)C3	inactive	–
C=C1C[C@]23CC[C@H]4[C@@](C)(CCC[C@@]4(C)C(=O)O)[C@@H]2CC[C@@]1(O[C@@H]1O[C@H](CO)[C@@H](O)[C@H](O)[C@H]1O[C@@H]1O[C@H](CO)[C@@H](O)[C@H](O)[C@H]1O)C3	inactive	–
Cc1ccc(C(C)C)cc1	inactive	–
Cc1ncc(COP(=O)(O)O)c(C)c1O	inactive	–
OCCc1ccc(O)cc1	inactive	–
CN(CC(=O)O)C(=N)N	inactive	–
COc1ccc(C(=O)O)cc1	inactive	–
CC(C)(O)[C@@H]1CC[C@](C)([C@@H]2[C@H](O)C[C@]3(C)C4C[C@@H](O[C@H]5O[C@@H](CO)[C@H](O)[C@@H](O)[C@@H]5O)C5C(C)(C)[C@H](O[C@H]6OC[C@H](O)[C@@H](O)[C@@H]6O)CC[C@]56CC46CC[C@@]23C)O1 (stereo partly drawn)	inactive	–
C=CC(=C)CCC=C(C)C	inactive	–
CC1=CCC(O)(C(C)C)CC1 (stereo not drawn)	inactive	–
CCCCCC/C=C\CCCCCCCC(=O)O	inactive	–
CC(C)=CCC[C@](C)(O[C@@H]1O[C@H](CO)[C@@H](O)[C@H](O)[C@H]1O)[C@H]1CC[C@]2(C)[C@@H]1[C@H](O)C[C@@H]1[C@@]3(C)CC[C@H](O)C(C)(C)[C@@H]3[C@@H](O[C@@H]3O[C@H](CO)[C@@H](O)[C@H](O)[C@H]3O[C@@H]3O[C@@H](C)[C@H](O)[C@@H](O)[C@H]3O)C[C@]12C	inactive	–
C[C@@H]1O[C@@H](OC[C@H]2OC(Oc3c(-c4ccc(O)c(O)c4)oc4cc(O)cc(O)c4c3=O)[C@H](O)[C@@H](O)[C@@H]2O)[C@H](O)[C@H](O)[C@H]1O (stereo partly drawn)	inactive	–
